Consider 1 compound from the supplement of paper PMC11732987, “Enantioselective OTUD7B fragment discovery through chemoproteomics screening and high-throughput optimisation” (Communications Chemistry, 2025).

Common to all, as to assay: log2 ratio of Biotin-Ahx-Ub-VS probe labelling (fragment/DMSO); higher = less target engagement (more negative = stronger competition), active = hit call of the paper (q ≤ 0.05, log2 ratio ≤ -1)
Conditions in all cases: compound concentration: 200 uM; treatment time: 3 h

The target of one assay is T1, USP42 (UniProt Q9H9J4).
T1 sequence (whole entry): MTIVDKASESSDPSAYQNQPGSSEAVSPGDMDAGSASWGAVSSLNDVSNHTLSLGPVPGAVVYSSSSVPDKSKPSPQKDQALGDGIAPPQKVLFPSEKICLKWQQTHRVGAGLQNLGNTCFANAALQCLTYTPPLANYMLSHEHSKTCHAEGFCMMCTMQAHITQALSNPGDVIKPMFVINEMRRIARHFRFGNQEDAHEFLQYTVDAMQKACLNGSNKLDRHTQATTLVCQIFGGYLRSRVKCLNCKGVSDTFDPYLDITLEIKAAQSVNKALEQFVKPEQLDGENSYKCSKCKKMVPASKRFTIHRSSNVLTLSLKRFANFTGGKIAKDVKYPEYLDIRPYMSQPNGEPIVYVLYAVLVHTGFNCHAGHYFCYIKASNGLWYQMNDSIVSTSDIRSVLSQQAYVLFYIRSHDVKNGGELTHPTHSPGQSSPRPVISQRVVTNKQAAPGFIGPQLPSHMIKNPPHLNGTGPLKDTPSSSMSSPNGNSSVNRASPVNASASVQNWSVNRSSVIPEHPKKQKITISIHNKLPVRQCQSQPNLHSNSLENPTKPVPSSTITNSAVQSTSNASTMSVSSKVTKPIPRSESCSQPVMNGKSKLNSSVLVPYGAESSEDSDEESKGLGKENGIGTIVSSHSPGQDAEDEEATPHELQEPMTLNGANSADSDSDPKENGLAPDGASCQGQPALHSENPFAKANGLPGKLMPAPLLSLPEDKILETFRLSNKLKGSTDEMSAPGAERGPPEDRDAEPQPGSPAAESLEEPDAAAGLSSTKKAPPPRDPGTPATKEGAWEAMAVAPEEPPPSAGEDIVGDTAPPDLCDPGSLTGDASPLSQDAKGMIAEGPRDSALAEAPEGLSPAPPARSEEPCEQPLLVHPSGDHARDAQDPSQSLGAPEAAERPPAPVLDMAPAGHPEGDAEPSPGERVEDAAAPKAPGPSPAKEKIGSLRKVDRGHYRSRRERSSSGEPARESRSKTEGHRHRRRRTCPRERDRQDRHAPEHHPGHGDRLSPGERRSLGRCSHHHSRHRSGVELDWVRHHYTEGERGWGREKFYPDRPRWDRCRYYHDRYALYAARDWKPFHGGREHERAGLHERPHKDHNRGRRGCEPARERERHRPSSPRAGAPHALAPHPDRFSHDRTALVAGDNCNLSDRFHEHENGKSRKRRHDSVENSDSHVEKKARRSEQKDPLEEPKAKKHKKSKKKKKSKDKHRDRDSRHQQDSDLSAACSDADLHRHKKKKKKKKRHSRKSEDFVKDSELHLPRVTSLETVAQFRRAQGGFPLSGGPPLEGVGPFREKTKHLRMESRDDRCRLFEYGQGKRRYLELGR
The gist of the method:
(§1)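 Triplicate samples of HEK293T lysate, 495 µg each, received fragment at 200 µM or vehicle for 3 h, followed by Biotin-Ahx-Ub-VS (0.5 µM final) for 1 h. After NeutrAvidin enrichment of labelled DUBs and LysC/trypsin digestion, peptides were run by diaPASEF LC-MS/MS. The values are average log2 fragment/vehicle ratios from global-median-normalised Spectronaut label-free quantities, tested by unpaired t-test on proteins having ≥2 unique peptides.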

In a further assay the target is USP46 (UniProt P62068). The method, boiled down:
as §1

Another assay deals with T2, USP47 (UniProt Q96K76).
T2 sequence (whole entry): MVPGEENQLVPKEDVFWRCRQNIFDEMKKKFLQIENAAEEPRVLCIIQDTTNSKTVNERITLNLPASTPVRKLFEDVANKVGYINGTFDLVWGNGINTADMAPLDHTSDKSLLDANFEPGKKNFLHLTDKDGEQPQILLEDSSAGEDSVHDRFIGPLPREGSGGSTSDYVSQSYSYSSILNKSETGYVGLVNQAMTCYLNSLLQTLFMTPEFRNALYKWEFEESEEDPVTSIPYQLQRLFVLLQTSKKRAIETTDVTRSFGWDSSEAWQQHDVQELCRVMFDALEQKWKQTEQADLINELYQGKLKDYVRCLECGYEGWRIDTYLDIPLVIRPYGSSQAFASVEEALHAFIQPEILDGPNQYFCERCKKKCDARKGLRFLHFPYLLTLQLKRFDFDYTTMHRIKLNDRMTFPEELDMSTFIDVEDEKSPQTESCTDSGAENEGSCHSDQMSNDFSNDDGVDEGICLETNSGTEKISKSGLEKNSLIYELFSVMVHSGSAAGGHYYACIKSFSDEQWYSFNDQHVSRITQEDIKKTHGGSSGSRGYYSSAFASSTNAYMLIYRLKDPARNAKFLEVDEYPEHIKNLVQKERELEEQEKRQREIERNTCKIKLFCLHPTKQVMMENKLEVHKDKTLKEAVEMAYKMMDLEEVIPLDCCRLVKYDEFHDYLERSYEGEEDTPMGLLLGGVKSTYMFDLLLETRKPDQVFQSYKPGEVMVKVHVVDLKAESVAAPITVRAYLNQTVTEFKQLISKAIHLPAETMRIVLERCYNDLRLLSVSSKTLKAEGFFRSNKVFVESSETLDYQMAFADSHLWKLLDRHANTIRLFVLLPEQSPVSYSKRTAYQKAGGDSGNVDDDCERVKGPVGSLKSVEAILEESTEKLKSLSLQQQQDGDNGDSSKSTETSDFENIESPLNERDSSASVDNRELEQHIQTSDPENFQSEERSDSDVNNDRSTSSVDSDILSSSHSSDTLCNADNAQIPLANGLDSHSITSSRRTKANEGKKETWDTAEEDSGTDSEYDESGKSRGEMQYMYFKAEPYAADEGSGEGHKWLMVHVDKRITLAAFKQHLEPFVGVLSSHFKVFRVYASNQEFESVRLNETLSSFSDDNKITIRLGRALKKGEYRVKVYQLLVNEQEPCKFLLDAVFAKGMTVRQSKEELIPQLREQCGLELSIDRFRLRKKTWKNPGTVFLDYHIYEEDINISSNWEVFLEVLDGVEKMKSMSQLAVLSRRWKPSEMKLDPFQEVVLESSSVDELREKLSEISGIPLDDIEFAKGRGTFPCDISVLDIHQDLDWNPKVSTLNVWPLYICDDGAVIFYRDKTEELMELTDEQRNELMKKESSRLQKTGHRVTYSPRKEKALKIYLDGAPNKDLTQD
The method, boiled down: as §1

Another assay concerns the target T3, USP48 (UniProt Q86UV5).
T3 sequence (whole entry): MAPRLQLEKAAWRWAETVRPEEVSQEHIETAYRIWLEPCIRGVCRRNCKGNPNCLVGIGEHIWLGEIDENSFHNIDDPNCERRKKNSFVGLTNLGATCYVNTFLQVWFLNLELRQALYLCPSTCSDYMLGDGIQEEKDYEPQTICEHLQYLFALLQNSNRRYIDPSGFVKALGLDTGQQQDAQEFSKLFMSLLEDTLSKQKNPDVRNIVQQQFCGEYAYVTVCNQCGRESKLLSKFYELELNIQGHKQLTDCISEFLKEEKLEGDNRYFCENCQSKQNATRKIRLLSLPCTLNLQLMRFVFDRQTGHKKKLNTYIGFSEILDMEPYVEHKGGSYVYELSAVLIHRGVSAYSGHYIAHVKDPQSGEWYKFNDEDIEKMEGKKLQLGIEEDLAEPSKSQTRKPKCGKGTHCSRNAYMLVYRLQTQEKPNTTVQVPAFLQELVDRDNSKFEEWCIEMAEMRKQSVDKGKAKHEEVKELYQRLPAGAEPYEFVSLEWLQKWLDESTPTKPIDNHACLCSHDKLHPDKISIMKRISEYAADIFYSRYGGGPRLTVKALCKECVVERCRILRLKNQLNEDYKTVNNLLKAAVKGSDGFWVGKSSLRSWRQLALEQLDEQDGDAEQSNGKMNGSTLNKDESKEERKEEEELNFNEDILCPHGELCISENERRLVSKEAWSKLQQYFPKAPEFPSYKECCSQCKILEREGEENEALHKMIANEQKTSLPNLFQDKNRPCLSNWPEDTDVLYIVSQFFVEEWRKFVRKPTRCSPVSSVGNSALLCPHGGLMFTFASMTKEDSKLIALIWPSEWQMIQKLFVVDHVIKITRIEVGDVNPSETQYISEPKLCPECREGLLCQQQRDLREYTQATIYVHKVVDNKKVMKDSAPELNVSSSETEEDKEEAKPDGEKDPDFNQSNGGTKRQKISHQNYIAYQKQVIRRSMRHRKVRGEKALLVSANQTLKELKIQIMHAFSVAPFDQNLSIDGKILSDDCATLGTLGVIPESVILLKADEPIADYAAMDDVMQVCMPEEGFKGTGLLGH
The gist of the method: as §1

The target of the next assay is T4, USP5 (UniProt P45974).
T4 sequence (whole entry): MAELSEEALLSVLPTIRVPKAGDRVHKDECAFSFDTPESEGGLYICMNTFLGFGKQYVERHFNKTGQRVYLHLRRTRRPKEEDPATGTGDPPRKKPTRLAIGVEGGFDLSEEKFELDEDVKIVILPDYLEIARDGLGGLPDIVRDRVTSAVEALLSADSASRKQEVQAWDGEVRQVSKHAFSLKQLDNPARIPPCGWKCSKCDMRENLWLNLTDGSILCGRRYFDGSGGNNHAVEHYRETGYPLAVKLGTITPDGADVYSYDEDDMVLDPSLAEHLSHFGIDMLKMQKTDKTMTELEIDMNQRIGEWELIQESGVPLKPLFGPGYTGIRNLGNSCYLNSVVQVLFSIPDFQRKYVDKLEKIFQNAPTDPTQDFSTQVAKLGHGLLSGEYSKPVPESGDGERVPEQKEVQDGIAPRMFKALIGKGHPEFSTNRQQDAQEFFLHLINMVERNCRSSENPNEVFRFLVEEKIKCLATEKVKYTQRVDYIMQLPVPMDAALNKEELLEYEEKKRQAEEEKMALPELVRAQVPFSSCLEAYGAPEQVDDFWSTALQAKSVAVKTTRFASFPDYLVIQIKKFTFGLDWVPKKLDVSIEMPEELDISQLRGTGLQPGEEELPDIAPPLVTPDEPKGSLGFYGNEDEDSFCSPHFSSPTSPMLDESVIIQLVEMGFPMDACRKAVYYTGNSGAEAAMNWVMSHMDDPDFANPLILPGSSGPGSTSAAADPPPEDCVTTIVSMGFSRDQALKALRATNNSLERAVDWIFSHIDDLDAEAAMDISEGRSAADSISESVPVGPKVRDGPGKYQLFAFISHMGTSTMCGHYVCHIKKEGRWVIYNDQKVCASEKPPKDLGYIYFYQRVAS
The gist of the method:
as §1

In another assay the target is USP54 (UniProt Q70EL1). The gist of the method:
as §1

For a further assay, the target named is USP7 (UniProt Q93009). The gist of the method: as §1
Chain of USP7 (Q93009 whole entry, looked up): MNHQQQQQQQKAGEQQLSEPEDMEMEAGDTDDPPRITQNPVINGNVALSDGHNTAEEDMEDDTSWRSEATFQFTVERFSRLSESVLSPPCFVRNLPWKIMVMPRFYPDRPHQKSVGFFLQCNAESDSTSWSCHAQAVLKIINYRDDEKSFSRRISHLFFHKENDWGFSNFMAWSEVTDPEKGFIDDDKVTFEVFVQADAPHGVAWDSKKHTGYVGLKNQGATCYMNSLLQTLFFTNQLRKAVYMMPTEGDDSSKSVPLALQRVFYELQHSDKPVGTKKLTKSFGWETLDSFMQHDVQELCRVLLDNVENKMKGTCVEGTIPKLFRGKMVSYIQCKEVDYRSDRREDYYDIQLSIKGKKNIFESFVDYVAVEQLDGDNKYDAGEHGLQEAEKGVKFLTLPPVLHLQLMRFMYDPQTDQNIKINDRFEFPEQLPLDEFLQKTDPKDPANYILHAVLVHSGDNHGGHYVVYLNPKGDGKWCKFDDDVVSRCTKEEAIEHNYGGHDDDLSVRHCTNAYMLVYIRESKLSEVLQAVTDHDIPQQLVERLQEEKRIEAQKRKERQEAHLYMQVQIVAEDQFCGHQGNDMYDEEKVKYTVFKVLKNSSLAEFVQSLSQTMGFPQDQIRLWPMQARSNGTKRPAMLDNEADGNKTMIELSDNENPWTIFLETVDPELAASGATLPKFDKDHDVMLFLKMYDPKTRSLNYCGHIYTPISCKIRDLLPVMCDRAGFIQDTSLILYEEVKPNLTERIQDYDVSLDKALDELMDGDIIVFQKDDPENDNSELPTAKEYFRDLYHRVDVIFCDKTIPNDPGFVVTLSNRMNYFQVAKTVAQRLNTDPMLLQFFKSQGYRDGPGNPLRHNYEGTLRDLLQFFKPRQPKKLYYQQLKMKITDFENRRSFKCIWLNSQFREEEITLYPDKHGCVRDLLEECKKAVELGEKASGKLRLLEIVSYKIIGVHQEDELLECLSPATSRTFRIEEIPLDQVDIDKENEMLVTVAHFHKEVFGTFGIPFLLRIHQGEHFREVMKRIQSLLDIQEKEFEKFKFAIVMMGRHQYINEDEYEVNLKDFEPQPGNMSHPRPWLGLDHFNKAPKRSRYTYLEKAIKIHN
The next assay deals with T5, USP8 (UniProt P40818).
T5 sequence (whole entry): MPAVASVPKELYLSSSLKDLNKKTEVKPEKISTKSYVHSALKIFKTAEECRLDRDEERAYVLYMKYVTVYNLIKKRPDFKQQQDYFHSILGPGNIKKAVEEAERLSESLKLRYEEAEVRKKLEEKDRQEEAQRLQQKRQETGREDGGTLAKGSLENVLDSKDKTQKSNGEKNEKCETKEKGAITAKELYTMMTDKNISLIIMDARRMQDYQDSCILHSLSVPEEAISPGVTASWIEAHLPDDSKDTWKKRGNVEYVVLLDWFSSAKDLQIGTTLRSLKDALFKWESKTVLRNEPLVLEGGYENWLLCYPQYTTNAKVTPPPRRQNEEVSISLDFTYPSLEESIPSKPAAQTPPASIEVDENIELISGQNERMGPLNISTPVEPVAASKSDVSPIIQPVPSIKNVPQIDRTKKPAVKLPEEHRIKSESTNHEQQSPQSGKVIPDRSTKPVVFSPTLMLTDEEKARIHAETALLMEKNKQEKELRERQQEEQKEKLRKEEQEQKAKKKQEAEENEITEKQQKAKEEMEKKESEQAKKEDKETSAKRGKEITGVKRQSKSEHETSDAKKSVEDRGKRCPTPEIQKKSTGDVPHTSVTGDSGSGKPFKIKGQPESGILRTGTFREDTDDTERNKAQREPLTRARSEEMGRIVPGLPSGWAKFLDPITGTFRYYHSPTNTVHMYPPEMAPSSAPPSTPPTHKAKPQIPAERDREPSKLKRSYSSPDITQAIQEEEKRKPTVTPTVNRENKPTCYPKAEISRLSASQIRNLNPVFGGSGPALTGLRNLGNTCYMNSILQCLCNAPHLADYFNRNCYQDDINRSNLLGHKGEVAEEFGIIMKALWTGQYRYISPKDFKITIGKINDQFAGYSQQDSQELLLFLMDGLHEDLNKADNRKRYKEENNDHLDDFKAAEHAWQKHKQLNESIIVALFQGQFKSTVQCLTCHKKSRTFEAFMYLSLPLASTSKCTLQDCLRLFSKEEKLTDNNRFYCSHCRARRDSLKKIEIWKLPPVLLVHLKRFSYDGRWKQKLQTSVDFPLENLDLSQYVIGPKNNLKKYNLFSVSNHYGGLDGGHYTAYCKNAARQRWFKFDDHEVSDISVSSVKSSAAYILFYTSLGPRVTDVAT
The gist of the method:
as §1

The next assay deals with USP9X (UniProt Q93008). The gist of the method: as §1
Chain of USP9X (Q93008 whole entry): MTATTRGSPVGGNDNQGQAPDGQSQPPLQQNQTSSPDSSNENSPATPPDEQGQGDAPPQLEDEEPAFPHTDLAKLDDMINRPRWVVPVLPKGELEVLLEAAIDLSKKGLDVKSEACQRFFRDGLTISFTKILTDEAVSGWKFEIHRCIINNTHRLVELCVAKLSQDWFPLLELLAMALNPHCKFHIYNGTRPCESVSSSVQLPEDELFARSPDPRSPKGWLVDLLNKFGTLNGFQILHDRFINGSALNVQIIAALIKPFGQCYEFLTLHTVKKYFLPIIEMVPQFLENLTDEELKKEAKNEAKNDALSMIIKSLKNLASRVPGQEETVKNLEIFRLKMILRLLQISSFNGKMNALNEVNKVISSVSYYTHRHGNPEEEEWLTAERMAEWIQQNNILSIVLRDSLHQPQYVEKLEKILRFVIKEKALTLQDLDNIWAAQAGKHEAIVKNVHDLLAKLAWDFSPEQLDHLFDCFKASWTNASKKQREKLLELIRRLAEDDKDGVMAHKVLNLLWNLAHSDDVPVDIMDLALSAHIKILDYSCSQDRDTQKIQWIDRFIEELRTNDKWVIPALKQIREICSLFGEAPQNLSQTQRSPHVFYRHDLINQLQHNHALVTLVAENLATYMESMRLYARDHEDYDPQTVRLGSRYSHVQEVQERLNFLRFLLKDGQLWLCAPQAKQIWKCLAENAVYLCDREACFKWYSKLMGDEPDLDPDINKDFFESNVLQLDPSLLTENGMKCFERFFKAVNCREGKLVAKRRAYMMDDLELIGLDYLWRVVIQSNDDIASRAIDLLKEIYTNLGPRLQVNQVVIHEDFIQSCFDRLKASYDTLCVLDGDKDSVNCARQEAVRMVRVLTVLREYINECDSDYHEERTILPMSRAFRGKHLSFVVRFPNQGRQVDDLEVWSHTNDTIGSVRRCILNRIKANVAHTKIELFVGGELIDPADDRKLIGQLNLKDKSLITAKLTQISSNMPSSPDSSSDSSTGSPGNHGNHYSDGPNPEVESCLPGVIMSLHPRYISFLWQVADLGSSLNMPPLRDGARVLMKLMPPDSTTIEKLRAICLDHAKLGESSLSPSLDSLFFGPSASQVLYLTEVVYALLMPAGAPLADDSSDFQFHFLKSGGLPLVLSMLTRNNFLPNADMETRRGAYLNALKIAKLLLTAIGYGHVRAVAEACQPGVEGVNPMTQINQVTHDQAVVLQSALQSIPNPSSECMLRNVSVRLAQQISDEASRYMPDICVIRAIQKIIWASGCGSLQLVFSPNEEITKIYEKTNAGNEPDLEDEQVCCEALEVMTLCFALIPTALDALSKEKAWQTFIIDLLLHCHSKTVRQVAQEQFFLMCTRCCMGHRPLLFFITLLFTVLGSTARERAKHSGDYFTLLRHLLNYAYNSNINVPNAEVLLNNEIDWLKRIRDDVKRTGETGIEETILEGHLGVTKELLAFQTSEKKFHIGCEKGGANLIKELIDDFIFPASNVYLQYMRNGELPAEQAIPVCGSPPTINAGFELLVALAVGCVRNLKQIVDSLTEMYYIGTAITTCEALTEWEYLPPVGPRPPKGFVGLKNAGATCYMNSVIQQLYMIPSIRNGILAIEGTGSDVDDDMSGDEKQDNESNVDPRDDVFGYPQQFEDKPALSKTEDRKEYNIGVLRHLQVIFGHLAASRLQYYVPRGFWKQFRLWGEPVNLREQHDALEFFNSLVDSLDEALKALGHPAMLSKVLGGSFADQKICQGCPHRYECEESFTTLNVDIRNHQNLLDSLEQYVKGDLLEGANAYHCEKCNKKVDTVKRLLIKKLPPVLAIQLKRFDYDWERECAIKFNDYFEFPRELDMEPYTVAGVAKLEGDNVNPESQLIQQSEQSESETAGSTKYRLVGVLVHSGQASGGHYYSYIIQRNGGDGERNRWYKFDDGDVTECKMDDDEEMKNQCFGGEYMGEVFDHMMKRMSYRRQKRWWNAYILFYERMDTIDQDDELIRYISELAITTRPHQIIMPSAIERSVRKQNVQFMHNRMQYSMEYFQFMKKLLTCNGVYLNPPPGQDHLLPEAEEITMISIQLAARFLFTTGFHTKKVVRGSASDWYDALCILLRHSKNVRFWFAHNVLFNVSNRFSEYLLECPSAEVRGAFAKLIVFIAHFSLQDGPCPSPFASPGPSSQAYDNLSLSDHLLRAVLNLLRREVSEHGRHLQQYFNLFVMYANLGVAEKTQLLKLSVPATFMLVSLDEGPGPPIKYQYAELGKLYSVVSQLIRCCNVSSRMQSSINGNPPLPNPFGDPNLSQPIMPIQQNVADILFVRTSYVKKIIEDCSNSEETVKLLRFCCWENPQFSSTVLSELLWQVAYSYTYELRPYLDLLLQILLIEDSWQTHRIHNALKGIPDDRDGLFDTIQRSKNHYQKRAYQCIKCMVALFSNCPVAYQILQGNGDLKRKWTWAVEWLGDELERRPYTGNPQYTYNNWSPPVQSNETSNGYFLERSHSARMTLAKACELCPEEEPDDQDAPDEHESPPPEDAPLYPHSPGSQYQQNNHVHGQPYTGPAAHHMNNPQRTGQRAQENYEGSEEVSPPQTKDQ
The target of another assay is UniProt O00487. The method, boiled down: as §1
Chain of UniProt O00487 (O00487 whole entry): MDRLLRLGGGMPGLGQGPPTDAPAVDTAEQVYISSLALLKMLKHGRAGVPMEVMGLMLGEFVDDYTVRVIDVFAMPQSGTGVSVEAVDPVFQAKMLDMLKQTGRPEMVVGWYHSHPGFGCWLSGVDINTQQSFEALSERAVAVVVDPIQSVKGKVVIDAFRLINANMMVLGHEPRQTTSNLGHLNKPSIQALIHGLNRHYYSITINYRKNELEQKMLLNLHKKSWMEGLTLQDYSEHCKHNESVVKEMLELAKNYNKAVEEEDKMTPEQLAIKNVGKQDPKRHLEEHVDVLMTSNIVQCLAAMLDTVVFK

Molecules are shown by their SMILES. A number with no mark means an inactive call.

Chain of USP46 (P62068 whole entry): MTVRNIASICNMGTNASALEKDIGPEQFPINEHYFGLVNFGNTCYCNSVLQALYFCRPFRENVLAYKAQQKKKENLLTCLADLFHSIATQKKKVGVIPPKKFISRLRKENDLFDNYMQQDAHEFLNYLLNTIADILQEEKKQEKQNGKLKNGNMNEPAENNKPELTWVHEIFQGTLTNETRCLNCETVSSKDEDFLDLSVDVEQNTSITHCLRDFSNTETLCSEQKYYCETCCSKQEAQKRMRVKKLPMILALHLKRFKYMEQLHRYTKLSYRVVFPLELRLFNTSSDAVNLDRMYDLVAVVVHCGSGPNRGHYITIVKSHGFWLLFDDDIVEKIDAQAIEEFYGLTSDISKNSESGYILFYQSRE

`NC(=O)C1CCCCN1C(=O)CCl` (stereo not given): the “log2 ratio of Biotin-Ahx-Ub-VS probe labelling” value in the assay with USP42 was -0.0547; in the assay with USP46 it was 0.025; with USP47, -0.299; with USP48, -1.03 (active); with USP5, 0.371; with USP54, 0.325. In addition, the “log2 ratio of Biotin-Ahx-Ub-VS probe labelling” value with USP7 is -0.76; with USP8, -0.26; with USP9X it was -0.213; with UniProt O00487, -0.0664.
